# Assay outcomes (PubChem BioAssay)
# Sampled rows, rich in hits. Any-hit rate of the full collection: about 5.2%.
# IDH1 R132H inh: human IDH1 R132H inhibition; O75874; IDH1-R132H enzyme, NADPH consumption, diaphorase/resazurin fluorescence; Potency, µM (titrated, usually from 76.6 µM), for the others: top-dose activity change, negative = inhibition, hits mostly inhibitors; hit rate 0.093% among 390,000; further: nearly all actives have a fitted effect of over 65% in size
#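 IDH1-R132H (0.5 ug/mL) preincubated 30 min with compound, then NADPH (0.016 mM) and alpha-KG (2 mM) added; 80 min at RT, pH 7.5. Remaining NADPH coupled via diaphorase/resazurin to fluorescence (540/590 nm); concentration-response curves normalized to no-enzyme control.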
# PLK1 PBD inh: PLK1 (human) polo-box domain binding inhibition; P53350; Plk1 PBD binding of FITC phosphopeptide, fluorescence polarization; Potency, µM, for inactives: max response, negative = inhibition, actives largely listed as inhibitors; hit rate 2.8% among 360,000; AID 720504; further: series mostly up to about 57 µM; nearly all actives have a fitted effect of over 65% in size
# Target sequence (P53350 whole entry, looked up, the tested form may be a part): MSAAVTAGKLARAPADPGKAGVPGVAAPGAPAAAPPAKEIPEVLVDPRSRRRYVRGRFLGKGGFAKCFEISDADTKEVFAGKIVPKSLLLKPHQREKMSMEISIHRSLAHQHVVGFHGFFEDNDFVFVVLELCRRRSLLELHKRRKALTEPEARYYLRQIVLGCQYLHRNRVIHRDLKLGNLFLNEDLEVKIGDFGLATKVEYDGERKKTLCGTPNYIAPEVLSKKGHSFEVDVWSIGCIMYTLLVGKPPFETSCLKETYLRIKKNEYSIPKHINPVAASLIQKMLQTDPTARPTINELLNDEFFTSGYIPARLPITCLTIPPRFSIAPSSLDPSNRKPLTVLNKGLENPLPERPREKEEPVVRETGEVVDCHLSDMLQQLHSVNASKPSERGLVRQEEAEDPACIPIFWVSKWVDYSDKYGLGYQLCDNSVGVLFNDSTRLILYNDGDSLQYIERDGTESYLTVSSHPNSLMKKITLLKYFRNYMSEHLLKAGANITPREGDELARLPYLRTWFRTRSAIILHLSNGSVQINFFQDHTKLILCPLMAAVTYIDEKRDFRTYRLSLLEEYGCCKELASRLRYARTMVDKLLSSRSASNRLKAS
# Sfp PPTase inh: Sfp phosphopantetheinyl transferase inhibition; Biochemical Sfp PPTase activity, qHTS; Potency, µM, for the others: largest response in the series, negative = inhibition, usual class: inhibitors; hit rate 3.5% among 310,000;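 further: the enzyme is Sfp with the accession as filed and its product quenches rhodamine fluorescence; 0% = enzyme reaction without inhibitor and -100% = no enzyme wells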
#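 Step 1, compound plus 15 nM Sfp-PPTase, 15 min, room temperature. Step 2, add rhodamine-CoA (5 uM) and BHQ-2-YbbR (12.5 uM). Step 3, read 525/598 nm fluorescence at 0 and 30 min.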
# TrxR1 inh: blocks rat thioredoxin reductase 1 | Potency, µM (top dose mostly 114 µM), for the others: at the top dose activity change, negative = inhibition, most hits filed as inhibitors | recombinant rTrxR1, NADPH fluorescence consumption, selenite substrate | hit rate 1% among 390,000 | O89049 | AID 588453; further: nearly all actives have a fitted effect of over 65% in size
#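 Rat TrxR1 (90 nM in the dispensed reagent) was pre-reduced with 400 uM NADPH for 5 min at room temperature, then incubated with compound for 15 min. After 400 uM selenite was added, NADPH fluorescence (Ex 340/Em 450 nm) was followed for 8 min.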
# VDR inhibitor: blocks the human vitamin D receptor | P11473 | VDR-SRC2-3 peptide fluorescence polarization, 2 h | Potency, µM, for the others: max response, negative = inhibition, usual class: inhibitors | hit rate 0.93% among 400,000
#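 VDR–SRC2-3 interaction, FP format. Cmpds 23 nl via pintool, brief spin, 2 h ambient incubation.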
# TrxR1 substrate: rat thioredoxin reductase 1 substrate activity. Potency, µM (highest dose often 114 µM), without a hit: at the highest dose activity change, negative = substrate turnover. hit rate 0.01% among 390,000. AID 588456. purified TrxR1 substrate turnover, NADPH consumption readout. O89049; further: nearly all actives have a fitted effect of over 50% in size
#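 Rat TrxR1, dispensed at 90 nM, was prereduced with 400 uM NADPH (final) for 5 min at ~22 deg C, then incubated with compound 15 min before 400 uM selenite. A first-read NADPH fluorescence drop versus no-compound background flagged substrates.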
# * = called active by the depositor; ? = inconclusive; . = not tested or not shown; [ ] = another dose, or the depositor's remark. The call rests on the fitted dose curve; in most records, active means well fitted curve in the direction sought with a large enough effect; inconclusive means small, poorly fitted or top-dose-only effect, or another doubt; inactive means no such curve, though single readings can be large; an effect the other way counts as inactive or inconclusive. Unless noted, on the % scale 0 is the no-effect control and ±100 the full control effect; potency means the concentration at half of the fitted maximal effect.
SMILES,IDH1 R132H inh,PLK1 PBD inh,Sfp PPTase inh,TrxR1 inh,VDR inhibitor,TrxR1 substrate
COc1ccc(NC(=O)c2cccc(-c3ccc(O)cc3)c2)cn1,15%,?,2%,23%,-23%,3%
O=C(CNC(=O)c1ccccc1)OCC(=O)c1cccs1,1%,-13%,23%,23%,1%,4%
C#CCOCCOCCOCCNc1nc(N2CCN(C(=O)Cn3cc(CC(C)O)nn3)CC2)nc(N2CCN(C(=O)[C@H](CCCCN)n3cc(CC(C)O)nn3)CC2)n1 (some centres not stated),-3%[38.3 µM],-3%,.,-1%,-8%,3%
CCOC(=O)C1CCCN(C(=O)Cc2ccc(OC)c(OC)c2)C1 (configuration not stated),7%,-12%,13%,32%,-1%,14%
O=S(=O)(c1ccccc1)N1CCC2(CCN(Cc3nccs3)CC2)CC1,.,.,20%,.,7%,.
O=C(COC(=O)/C=C/c1cccs1)Nc1nc(-c2cccc(Br)c2)cs1,-7%,3%,19%,9%,5%,2%
Cc1cc(C)c2sc(C)[n+](CCCS(=O)(=O)[O-])c2c1,14%,-8%,2.5µM*,15%,?,-9%
CCOc1ccc(NC(=O)CSc2nnc3c(n2)[nH]c2ccc(S(=O)(=O)N4CCCCC4)cc23)cc1,.,.,.,1%,10%,-1%
COc1ccccc1CN1CC[C@@]2(CCCN(C(=O)c3ccncc3)C2)C1,.,.,14%,.,-14%,.
Cc1ccc(C(=O)/C=C/c2cn(CN3CCN(C)CC3)c3ccccc23)cc1,16%,2%,?,6%,5%,-4%
CCOc1ccc(CNC(=O)C2CCN(c3nnc(-n4c(C)ccc4C)s3)CC2)cc1,.,.,.,?,5%,-16%
CCCCN(C)CC(O)Cn1cc(/C=C/C(=O)c2ccc(OCC)cc2)c2ccccc21 (configuration not stated),2%,.,45µM*,-4%,12%,-6%
Cc1ccc(NC(=S)/C(=C(\[O-])c2ccc(F)cc2)[n+]2ccccc2)cc1,2%,-21%,45µM*,2%[57.1 µM],11%,5%
C/C(=C\C[Si](C)(C)C)CCC=O,.,.,63µM*,.,-11%,.
COC(=O)C1CCN(C(=O)C2CC(=O)N(c3ccc(C)c(Cl)c3)C2)CC1 (configuration not stated),0%,-7%,.,-6%,8%,-4%
O=c1cc(-c2ccc([N+](=O)[O-])cc2)nc2cc(-c3ccc(F)cc3)[nH]n12,3%,-26%,45µM*,-14%,-7%,-8%
CN(C)c1ccc(/C=C/c2ccnc3ccc(Cl)cc23)cc1,.,.,.,6%,.,0%
CC(=O)NCCNc1nc(-c2cccc(C#N)c2)nc2ccccc12,.,.,18%,.,7%,.
COC(=O)C1=C(C(=O)OC)[C@@H]2N(C)c3ccc(OC)cc3[C@@]23C[C@@H](C(=O)OC)N(S(=O)(=O)c2ccc(C(F)(F)F)cc2)C3=N1,.,.,2%,.,.,.
Cc1ccccc1C(=O)NC(=S)Nc1ccc(S(=O)(=O)N(C)c2ccccc2)cc1,-3%,27µM*,4%,8%[57.1 µM],-8%,-7%
O=C(Cc1ccc(Cl)cc1)Nc1ccccc1N1CCN(C(=O)c2ccccc2)CC1,-4%,-4%,0%,24%,0%,3%
O=C1c2ccccc2C(c2nnnn2Cc2ccccc2)N1Cc1cccs1 (configuration not stated),.,-7%,.,.,.,.
O=C1C=CC(=O)c2c(O)c(CO)c(CO)c(O)c21,9%,9.5µM*,.,?,?,-2%
CCC(=O)NC(c1cc(Cl)c2cccnc2c1O)C1CC1 (configuration not stated),.,.,.,14%,3%,3%
CCOc1ccc(CNc2ccc(N3CCCC3)cc2)cc1,23%,?,?,?,4µM*,6%
O=C1[C@H]2CCC=C[C@H]2[C@H](c2cccc(Br)c2)N1Cc1ccccc1,5%,21µM*,112µM*,-34%,?,-4%
CCN(CC)CCNC(=O)CCn1c(=O)c2cccn2c2cccnc21,-5%,.,.,13%,-3%,12%
O=C(CCN1C(=O)/C(=C\C=C\c2ccccc2)SC1=S)Nc1ccc(C(=O)O)cc1,-6%,24µM*,?,-12%,?,0%
